Experimental data published in PubChem BioAssay (NCI).
“And” between values parts separate entries of the source, which are not always exact repeats. Equal entries are not always repeated. Compounds without any hit were thinned out: in the full panel of roughly 83,000, 20% have a hit.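 Testing used 96-well plates and a 48-hour single-concentration exposure. Example: -40 means 40% of the starting cells died.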 The source made the active and inactive calls. How the source made its calls: active means growth percent below 10; inactive means the rest.

Assays:
Test in all cases: NCI-60 one-dose screen, 48 h (100 = growth as untreated, 0 = no growth, -100 = all killed)
Details in all cases: 10 µM unless noted
[1] = system: DU-145 prostate
[2] = system: K-562 leukemia
[3] = system: MALME-3M melanoma
[4] = system: MDA-MB-231 breast
[5] = system: RXF 393 renal
[6] = system: SF-268 CNS
[7] = system: SF-295 CNS
[8] = system: SF-539 CNS
[9] = system: UACC-257 melanoma
[10] = system: M14 melanoma

Structure (SMILES)	growth [1]	growth [2]	growth [3]	growth [4]	growth [5]	growth [6]	growth [7]	growth [8]	growth [9]	growth [10]
O=C(N/N=C/c1ccccc1)N/N=C/c1ccccc1	131% (inactive) and 109% (inactive)	95% (inactive)	94.4% (inactive) and 107% (inactive)	106% (inactive)	107% (inactive) and 98.5% (inactive)	112% (inactive) and 100% (inactive)	92.4% (inactive) and 105% (inactive)	100% (inactive) and 98.3% (inactive)	90.3% (inactive) and 106% (inactive)	123% (inactive) and 115% (inactive)
Oc1c(CN2CCCCC2)ccc2cccnc12	67.9% (inactive) and 53.7% (inactive)	28.8% (inactive) and 30.6% (inactive)	88.1% (inactive) and 82.5% (inactive)	53.2% (inactive) and 46.9% (inactive)	85.1% (inactive) and 3.68% (active)	69.3% (inactive) and 47.6% (inactive)	37.1% (inactive)	74.7% (inactive) and 57% (inactive)	77.1% (inactive) and 71.6% (inactive)	20.7% (inactive) and 32.6% (inactive)
Cc1ccc(S(=O)(=O)Nc2nc3ccccc3nc2Nc2ccc3nsnc3c2)cc1	71.2% (inactive) and 62.5% (inactive)	32.8% (inactive) and 35.3% (inactive)	33.3% (inactive) and 9.84% (active)	73.7% (inactive) and 68.8% (inactive)	80.3% (inactive) and 87.8% (inactive)	52.2% (inactive) and 54.5% (inactive)	25.2% (inactive) and 26.7% (inactive)	63.9% (inactive) and 60.8% (inactive)	27% (inactive) and 54.4% (inactive)	48% (inactive) and 49.6% (inactive)
C#CCN(C)Cc1ccccc1	111% (inactive)	95.9% (inactive) and 94.2% (inactive)	100% (inactive) and 305% (inactive)	106% (inactive) and 89.6% (inactive)	114% (inactive) and 96.6% (inactive)	107% (inactive) and 99.5% (inactive)	108% (inactive) and 98.1% (inactive)	97.8% (inactive)	105% (inactive)	97.3% (inactive) and 96.8% (inactive)
Cc1nn(-c2ccc(Cl)cc2)c2ncnc(N/N=C/c3ccccc3O)c12	19.1% (inactive) and 21% (inactive)	18.5% (inactive) and 14.7% (inactive)	48.7% (inactive) and 0.643% (active)	32.6% (inactive) and 32.4% (inactive)	25.7% (inactive) and 14.5% (inactive)	9.67% (active) and 7.69% (active)	24.5% (inactive) and 10% (inactive)	14% (inactive) and 4.62% (active)	-3.7% (active) and 9.92% (active)	0.303% (active)
O=[N+]([O-])c1ccc(Oc2ccccc2)cc1	117% (inactive) and 127% (inactive)	118% (inactive) and 123% (inactive)	106% (inactive) and 124% (inactive)	109% (inactive) and 136% (inactive)	117% (inactive) and 118% (inactive)	106% (inactive) and 99.4% (inactive)	95.4% (inactive) and 121% (inactive)	104% (inactive) and 98.1% (inactive)	108% (inactive) and 91.7% (inactive)	98.6% (inactive) and 108% (inactive)
CC1(c2ccc3ccccc3c2)CCC(=O)O1 (stereo not drawn)	107% (inactive)	86.7% (inactive)	96.8% (inactive)	111% (inactive)	104% (inactive)	99.7% (inactive)	107% (inactive)	95.7% (inactive)	96.5% (inactive)	
CCOc1ccc2nc3cc(N)ccc3c(N)c2c1	64.2% (inactive) and 67.6% (inactive)	113% (inactive) and 57.9% (inactive)	-18.6% (active) and -14.8% (active)	86.5% (inactive)	55.5% (inactive) and 43.2% (inactive)	-39.5% (active) and -36.7% (active)	30.4% (inactive) and 16.5% (inactive)	34.9% (inactive) and 31.7% (inactive)	62.3% (inactive) and 67.3% (inactive)	90.3% (inactive) and 75.8% (inactive)
CCN(CC)CCNc1cc(-c2cccc(OC(F)(F)F)c2)nc2ccc(N3CCCC3)cc12	60.6% (inactive) and 19% (inactive) and 45.4% (inactive)	-23% (active) and -25.5% (active) and -21% (active)	-50.9% (active) and -42.3% (active) and -14.1% (active)	0.557% (active) and -6.72% (active) and -8.3% (active)	16.3% (inactive) and -15.5% (active) and 34.2% (inactive)	61.1% (inactive) and 18.8% (inactive) and 34.5% (inactive)	72% (inactive) and -26.3% (active) and 35.1% (inactive)	31.6% (inactive) and -38.2% (active) and 56.9% (inactive)	62.5% (inactive) and -10.1% (active) and -0.682% (active)	-85.8% (active) and -56.6% (active) and -63.5% (active)
Nc1ncnc2c1ncn2C1CC(O)C(CO)O1 (stereo not drawn)	125% (inactive) and 118% (inactive)	116% (inactive) and 96.6% (inactive)	220% (inactive) and 110% (inactive)	112% (inactive) and 119% (inactive)	109% (inactive)	116% (inactive) and 107% (inactive)	82.6% (inactive) and 95% (inactive)	89.6% (inactive) and 121% (inactive)	102% (inactive)	113% (inactive) and 103% (inactive)
CN(C)c1ccc(C(=C2C=CC(=[N+](C)C)C=C2)c2ccccc2Cl)cc1	-97% (active)	7.59% (active)	-56.3% (active) and -46.1% (active)	-36.9% (active) and -66.9% (active)	-84.3% (active)	-84.1% (active)	-30.4% (active) and -25.8% (active)	-58.9% (active) and -92.1% (active)	-77.7% (active)	-62.8% (active) and -95.3% (active)
CNC(=O)c1ccc(C)c(-n2c(C)cc(OCc3ccc(F)cc3F)c(Br)c2=O)c1	91.6% (inactive) and 95.9% (inactive)	43% (inactive) and 80.7% (inactive)	98.9% (inactive) and 95.9% (inactive)	88.8% (inactive) and 93.1% (inactive)	87.7% (inactive)	81.6% (inactive) and 84.2% (inactive)	68.9% (inactive) and 78.3% (inactive)	89.5% (inactive) and 88.2% (inactive)	70.5% (inactive)	
CC(=O)Nc1cc(S(=O)(=O)O)cc2cc(S(=O)(=O)O)c(N=Nc3ccccc3)c(O)c12	118% (inactive) and 114% (inactive)	107% (inactive) and 84.6% (inactive)	110% (inactive) and 99.4% (inactive)	100% (inactive) and 104% (inactive)	107% (inactive) and 113% (inactive)	107% (inactive) and 100% (inactive)	105% (inactive) and 110% (inactive)	105% (inactive)	115% (inactive) and 94.5% (inactive)	103% (inactive) and 97.8% (inactive)
COc1cc(/C=N/Nc2nc3c([nH]2)c(=O)n(C)c(=O)n3C)ccc1O	114% (inactive)	91.4% (inactive) and 106% (inactive)	88.5% (inactive) and 97.9% (inactive)	96.4% (inactive) and 107% (inactive)	122% (inactive) and 123% (inactive)	104% (inactive) and 109% (inactive)	115% (inactive) and 118% (inactive)	89.9% (inactive) and 104% (inactive)	102% (inactive) and 110% (inactive)	102% (inactive) and 108% (inactive)
Cc1cccc(/C=C\C(=O)c2ccccc2)c1	99.9% (inactive) and 104% (inactive)	67% (inactive) and 3.91% (active)	91.5% (inactive)	94% (inactive) and 110% (inactive)	118% (inactive) and 96.8% (inactive)	105% (inactive) and 99.5% (inactive)	116% (inactive) and 95.7% (inactive)	112% (inactive) and 108% (inactive)	102% (inactive) and 109% (inactive)	98.5% (inactive)
